# AI-2 QS modul: Vibrio harveyi AI-2 quorum sensing modulators, primary screen, JMH597 strain, luminescence/OD600 ratio | Vibrio harveyi JMH597 AI-2 luminescence/OD600 ratio, 9 h; active compounds read low; strain lacks LuxN and CqsS sensors; 0 = neutral-control median | activity change, % at 7.5 µM | hit rate 0.4% among 300,000; in the data active = activity change below about -75%, passing the limit was not always enough; inconclusive = no clear call, values can overlap the other calls;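 also: luminescence divided by OD600 gain over 9 h not by final OD600 alone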
# HIF act: HIF pathway transcriptional activators, primary screen, cell-based, U2OS HRE-luciferase, luminescence; activation, % at 7.5 µM (by protocol); hit rate 0.32% among 300,000; AID 1910, 2009; U2OS HRE-luciferase reporter; normalized: DMSO 0%, desferrioxamine 100%;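 active = mean activation of at least 10% of the iron chelator positive control signal, with at least half of replicates also reaching 10%; inconclusive = mean and replicate majority disagree about reaching 10%; inactive = mean and most replicates under 10%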
# CHT PAM: CHT positive allosteric modulators, primary screen, cell-based, membrane potential dye, choline EC20; B-score at 10 µM; AID 488977, 2010; CHT-expressing cells; active compounds read high; LV-AA mutant CHT in HEK293 cells; High affinity choline transporter 1 (Homo sapiens), Q9GZV3; hit rate 0.49% among 310,000;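 active = initial fluorescence not abnormally high and integrated response B-score, plate-corrected, over 3 SD above library mean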
# Target sequence (Q9GZV3 whole entry, looked up): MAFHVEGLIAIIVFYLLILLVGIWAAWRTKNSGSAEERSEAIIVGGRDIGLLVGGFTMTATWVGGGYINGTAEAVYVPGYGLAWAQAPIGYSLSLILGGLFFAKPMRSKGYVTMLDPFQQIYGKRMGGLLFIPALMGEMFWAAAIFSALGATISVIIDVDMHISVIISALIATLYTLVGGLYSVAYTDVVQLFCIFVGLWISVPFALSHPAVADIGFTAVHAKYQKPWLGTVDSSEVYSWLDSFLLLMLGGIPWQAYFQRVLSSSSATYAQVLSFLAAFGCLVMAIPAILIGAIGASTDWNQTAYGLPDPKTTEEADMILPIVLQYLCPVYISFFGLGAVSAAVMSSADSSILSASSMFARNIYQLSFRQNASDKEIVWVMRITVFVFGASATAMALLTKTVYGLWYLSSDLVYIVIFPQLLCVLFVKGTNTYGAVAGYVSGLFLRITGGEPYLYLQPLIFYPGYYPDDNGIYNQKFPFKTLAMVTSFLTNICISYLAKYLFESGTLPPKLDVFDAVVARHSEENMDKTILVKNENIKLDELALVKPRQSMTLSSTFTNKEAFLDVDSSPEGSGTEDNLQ
# CHT inh: inhibitors of human choline transporter CHT; B-score at 10 µM; CHT-expressing cells, membrane potential dye, choline response; active compounds read low; hit rate 0.86% among 310,000; High affinity choline transporter 1 (Homo sapiens), Q9GZV3;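 active = B-score over 3 SD under the library average, and starting fluorescence ratio not unusually high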;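 also: choline stimulus applied at its EC90 after an EC20 pre-addition; B-score computed on integrated fluorescence ratio after choline addition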
# VLA-4 inh: inhibition in human VLA-4 binding assay, primary screen, VLA-4 allosteric modulator project, MLPCN library, flow cytometry, VLA-4 expressing cells | AID 2557, 2010 | hit rate 0.2% among 330,000 | inhibition, % (about 7 µM as worked out from the volumes in the protocol) | ligand binding flow cytometry | Integrin alpha-4 (Homo sapiens), P13612; in the data active = inhibition above about 50%
# Platelet DG rel: inhibitors of platelet dense granule secretion, primary screen, cell-based, MLPCN, human platelets; AID 1663, 2009; inhibition, %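 (compounds screened at 7.5 µM in platelet-rich plasma)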; human platelet-rich plasma, SFLLRN dense granule ATP release, luminescence; hit rate 0.22% among 300,000;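 active = mean replicate score, as percent of positive control, at or above 50; inconclusive = mean below 50 but at least one replicate at or above 50; inactive = mean and every replicate below 50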
# * marks the source's active call; other numbers are inactive results; i = inactive; ? = inconclusive; / = not tested or not shown. Sampled rows, rich in hits. Any-hit rate of the full collection: about 2.2%.
SMILES,AI-2 QS modul,HIF act,CHT PAM,CHT inh,VLA-4 inh,Platelet DG rel
[O-]/[N+](=C/c1ccc(F)cc1)c1ccc(Cl)cc1,-2,2,i,i,8,57*
CN(C)/C=C/C(=O)c1ccc(-c2ccc(Cl)cc2Cl)o1,44,0,i,i,24,3
C#CCOCCOCCOCCNc1nc(N2CCN(C(=O)CCCCCCCCCCNC(=O)[C@H]([C@@H](C)CC)n3cc(CCCCN=C(N)N)nn3)CC2)nc(N2CCN(C(=O)CCCCCCCCCCNC(=O)[C@H](CCCCN)n3cc(C)nn3)CC2)n1,/,/,6.3*,i,-11,/
Cc1cc(C(=O)OCC(=O)Nc2ccc(F)cc2)c(C)o1,-82*,-34,i,i,1,-3
COc1ccc(C(=O)NCCOc2ccccc2)cc1S(=O)(=O)N1CCOCC1,/,/,/,/,7,/
COc1ccc(NC(=S)N2CCN(C(=O)c3ccccc3)CC2)cc1,-5,58*,i,i,-2,0
O=C(Nc1ccc(N2CCCCC2)cc1)c1ccccn1,21,-3,i,i,11,75*
NC(=O)c1ccccc1N/C=C/C(=O)c1ccc(Cl)cc1Cl,17,0,/,/,/,52*
CCn1c(SCC(=O)NNC(=O)c2ccc(C)cc2)nnc1C1CC1,25,0,i,i,3,-2
CC1(CCC(=O)N2CCCC(N3CCN(c4ccc(F)cc4)CC3)C2)CC1 (centres undefined),12,4,i,i,0,-15
CN(C)c1ccc(/C=N/Nc2nncc3ccccc23)cc1,5,1,i,i,2,54*
Cc1cc(NC(c2cccnc2)c2ccc3cccnc3c2O)no1 (centres undefined),-54,22*,i,i,-13,-3
Cc1ccc(C(=O)NC(=S)NNC(=O)c2ccc([N+](=O)[O-])cc2)cc1,-86*,0,i,i,7,6
O=C(c1ccc(N2CCOCC2)c([N+](=O)[O-])c1)N1CCCC(C(F)(F)F)C1 (centres undefined),22,0,i,i,-9,8
CCOc1ccc(-c2ccc(SCc3ccccn3)nn2)cc1,25,2,i,i,61*,-3
N/C(=N\OC(=O)c1ccc2ccccc2c1)c1ccccn1,1,-4,i,i,-8,66*
[O-][n+]1cccc2c(Br)cc(Br)c(O)c21,-197*,0,i,i,21,-3
COc1cc(/C=N/Nc2nncn2/N=C/c2ccc(O)c(OC)c2)ccc1O,17,1,i,i,-14,56*
CC(C)(C)C(=O)Nc1cc(NC(=O)C(C)(C)C)cc(C(=O)Nc2c[nH]c(=O)[nH]c2=O)c1,22,0,i,i,4,2
COC(=O)C1(C(C[N+](=O)[O-])c2ccc(C)cc2)C(=O)NCC1c1ccco1 (centres undefined),-6,0,i,i,6,-6
COc1ccc(S(=O)(=O)NCC(c2cccnc2)N2CCN(C)CC2)cc1C (centres undefined),4,0,i,i,-5,74*
CC1CCN(CCCNC(=O)c2cn(C)c3ccc(S(=O)(=O)N4CCCC4)cc3c2=O)CC1,-3,-1,6.8*,i,20,5
CC1CCCC(NC(=O)COC(=O)CCC(=O)c2ccc(F)cc2)C1C (centres undefined),/,/,/,/,5,/
Cc1ccnc(NC(=O)CNC(=O)c2ccc(Br)o2)c1,-85*,-16,i,i,2,2
NC(=NCc1ccc2c(c1)OCO2)NC(=O)c1ccccc1,-77*,0,/,/,/,-1
SMILES,AI-2 QS modul,HIF act,CHT PAM,CHT inh,VLA-4 inh,Platelet DG rel
Cc1cc(OCc2nnc(SC(C)C(=O)O)n2Cc2ccccc2)ccc1Cl (centres undefined),12,0,/,/,/,0
COc1ccc(N(CC(=O)Nc2cc(Cl)ccc2C)S(=O)(=O)c2c(C)n[nH]c2C)cc1,-1,1,i,i,-8,-7
COc1ccc(-c2nc(C#N)c(N3CCN(C(=O)c4ccco4)CC3)o2)cc1OC,26,11*,i,i,7,15
O=C1N(Cc2cccc(Cl)c2)C[C@@H]2C[C@@H](c3cccn3-c3nccs3)N3CCC[C@@]123,17,0,i,i,-4,-5
CCCCC(=O)NC(c1ccc(C(C)C)cc1)c1ccc2cccnc2c1O (centres undefined),26,103*,i,i,-2,3
O=C(NCCCn1ccnc1)/C(=C/c1ccccc1)NC(=O)c1ccccc1,22,0,i,i,8,-18
O=C(NC1CC1)C1CC(=O)N(c2ccc(F)cc2)C1 (centres undefined),6,0,i,i,6,-6
CCOc1ccc(OCCC(=O)NNC(=O)c2ccncc2)cc1,/,/,/,/,15,/
Brc1ccc(C[n+]2ccccc2)cc1,5,-2,i,i,6,-2
O=c1[nH]c(=S)ccn1C1OC(CO)C(O)C1O (centres undefined),-91*,0,i,i,23,9
Cc1ccc(-n2c(C)cc(=O)cc2C)cc1[N+](=O)[O-],6,-2,i,-8.3*,-8,-9
CCN(C(=O)CSc1ncn[nH]1)C1CCCCC1,15,77*,i,i,7,1
COc1ccc2c(c1)c(C(=O)CN1CCc3ccccc3C1)c(C)n2C,1,44*,i,i,-18,-11
O=C(N/N=C/c1cc(Br)cc(Br)c1O)c1cccc(N2CCCC2=O)c1,20,9.6*,i,i,9,2
CN=c1scc(-c2ccccc2F)n1/N=C/c1ccc(O)c(O)c1O,42,-2,/,/,/,77*
COc1ccc(C(NC(=O)c2cccnc2)c2cc(Cl)c3cccnc3c2O)cc1OC (centres undefined),-9,12*,i,i,-8,-13
CC[C@H](C)/C=C/C1=CC2=C(Cl)C(=O)[C@@]3(C)OC(=O)C(C(=O)[C@H](C)[C@@H](C)O)=C3C2=CO1,31,0,i,i,28,-4
O=C(NCCOC(=O)c1c(F)cccc1Cl)c1c(F)cccc1Cl,29,-1,i,i,0,7
Cc1cc(N)nc(C)c1C#N,13,0,i,i,3,23
O=C(N/N=C/c1ccccn1)c1ccc(Cl)cc1,53,12*,i,i,6,-10
